Several values for one entry are separate records, joined by “and”; a condition that tells them apart may be missing. Equal values may be shown once. The panel holds about 83,000 compounds, 20% with a hit somewhere; the sample as a whole holds those more often.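 Note: values are percent growth. 100 is the growth of untreated cells, values between 100 and 0 indicate rising inhibition; between -100 and 0 indicates cell death.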 Activity calls are given as the source filed them.
These molecules were tested on MDA-MB-468 breast (assay: NCI-60 one-dose screen, 48 h (100 = growth as untreated, 0 = no growth, -100 = all killed)). Conditions: 10 µM unless noted.
Method: Growth inhibition of the MDA-MB-468 human Breast tumor cell line is measured as a screen for anti-cancer activity. Cells are grown in 96 well plates and exposed to the test compound for 48 hours. Compounds are tested at a single concentration, which is 10^-5 M for most compounds. The reported endpoint is percent growth (GI% or GIPRCNT), where numbers from 0 - 100% represent growth inhibition, and numbers from -100% - 0 represent cell death. For example, a value of 40 represents 60% growth inhibition. A value of 0 means no net growth occurred over the course of the experiment. A value of -40 indicates 40% of cells at the beginning of the experiment died by the end of the experiment. A value of -100 means all cells are dead at the end of the experiment.
NCI-60 Human Tumor Cell Lines Screen was performed using the standard one-dose NCI protocol, which is described in more detail at https://dtp.cancer.gov/discovery_development/nci-60/default.htm.
Compounds with GIPRCNT values below 10 were considered active. Activity score was based on GIPRCNT using the following formula: […]
Score is 0 for GIPRCNT values of 100 or above, 50 for GIPRCNT values of 0, and 100 for GIPRCNT values of -100.

Row | SMILES | growth
1 | CC1(C)N=C(N)N=C(N)N1c1cccc(C(=O)Nc2cccc(S(=O)(=O)F)c2)c1 | 94.6% (inactive)
2 | CN(C)c1ccc(N)cc1 | 98% (inactive) and 5.01% (active)
3 | OB([O][Hg][c]1ccccc1)[O][Hg][c]1ccccc1 | -71.2% (active)
4 | CN1CCCCC1C(C)(O)c1ccccc1 (stereo not given) | 102% (inactive)
5 | COC[C@@H]1C[C@@]2(C)[C@@H](CC[C@@H]3[C@@H]2CC[C@@]2(C)[C@H]3CC[C@]2(C)O)CC1=O | 99% (inactive)
6 | COc1cc([N+](=O)[O-])c2ncccc2c1[N+](=O)[O-] | 0.105% (active)
7 | O=C(CC1(O)C(=O)N(Cc2ccccc2)c2ccccc21)c1ccc(C(=O)NCC2CCC3(CC2)OOC2(CCCCC2)OO3)cc1 (stereo not given) | -56.6% (active)
8 | N#CC(NC(=O)CCl)=C(Cl)Cl | -48.2% (active)
9 | COc1ccc2c(c1)c(-c1nc(-c3c[nH]c4ncccc34)cs1)cn2CCCCN1CCOCC1 | 39.3% (inactive)
10 | O=C1NC(=O)C(=Cc2cn(C(=O)c3ccccc3)c3ccccc23)C(=O)N1 | 101% (inactive)
11 | COP(=O)(CC(F)(F)C(F)(F)F)OC | -53.6% (active)
12 | COC(=O)[C@@H](C[C@H](Cc1ccccc1)NC(=O)c1csc([C@@H](C[C@H](C(C)C)N(C)C(=O)[C@@H](NC(=O)[C@H]2CCCCN2C)C(C)C)OC(C)=O)n1)NC(=O)OCc1ccccc1 | 16.5% [9.5 µM] (inactive)
13 | COC1=CC(=O)OC(CCc2ccc3c(c2)OCO3)C1 (stereo not given) | 95.9% (inactive)
14 | COc1cc2c(cc1OC)C13CCN4CC5=CCOC6CC(=O)N2C1C6C5CC43 (stereo not given) | 116% (inactive) and 108% (inactive)
15 | C[C@]12CCc3sc(Nc4ccc(O)cc4)nc3C1=CC[C@@H]1[C@@H]2CC[C@]2(C)C(=O)CC[C@@H]12 | -36.9% (active)
16 | C/C(=C\c1ccn(-c2ccc(N)c(C(F)(F)F)c2)n1)[C@@H]1C[C@@H]2O[C@]2(C)CCC[C@H](C)[C@H](O)[C@@H](C)C(=O)C(C)(C)[C@@H](O)CC(=O)O1 | 4.12% (active)
17 | ClCCN(CCCl)c1nc(Cl)c(C2CC(c3ccccc3)=NN2c2ccccc2)s1 (stereo not given) | 75.4% (inactive)
18 | CC1([N+](=O)[O-])COP(=O)(Nc2ccc(F)cc2)OC1 (stereo not given) | 110% (inactive)
19 | Cc1c(C)c([N+](=O)[O-])c(C)c(C)c1[N+](=O)[O-] | 95.2% (inactive)
20 | [N-]=[N+]=CC(=O)CCC(=O)C=[N+]=[N-] | 113% (inactive)

Row | SMILES | growth
21 | O=C(c1cccs1)C1NO[N+]([O-])=C1c1cccs1 (stereo not given) | -47.7% (active)
22 | Clc1ccc(N2COOC3(OOC2)C2CC4CC(C2)CC3C4)cc1 | 65.3% (inactive)
23 | Cc1ccc2[nH]c(=S)n(-c3ccc(F)cc3)c(=O)c2c1 | 92.1% (inactive)
24 | CC[C@]12C=CCN3CC[C@@]4(c5ccc(OC)cc5N(C)[C@H]4[C@@](O)(C(=O)OC)[C@@H]1OC(=O)CCC[P+](C1CCCCC1)(C1CCCCC1)C1CCCCC1)[C@@H]32 | -79.6% (active)
25 | CC[C@H](C)[C@@H]1OC(=O)C(C)(C)[C@H](O)[C@H](Cc2ccccc2)OC(=O)[C@H](C(C)C)OC(=O)[C@@H](NC(=O)c2cccc(NC=O)c2O)[C@@H](C)OC1=O | 9.86% (active)
26 | COc1cccc2c1c(C(=O)C(=O)Nc1cc(C)no1)cn2Cc1ccc(F)cc1 | 48.4% (inactive)
27 | C[C@]12CCc3sc(-c4cccc(F)c4)nc3C1=CC[C@@H]1[C@@H]2CC[C@]2(C)C(=O)CC[C@@H]12 | 29.2% (inactive)
28 | Cc1nnc([S-])o1.[Au+].c1ccc([PH+](c2ccccc2)c2ccccc2)cc1 | -6.44% (active)
29 | O=C(Nc1ccc([As]=[As]c2ccc(NC(=O)c3ccccc3)cc2)cc1)c1ccccc1 (stereo not given) | -74.8% (active)
30 | CC(=O)Nc1nc2c(s1)C1=CC[C@H]3[C@@H]4CC[C@H](OC(C)=O)[C@@]4(C)CC[C@@H]3[C@@]1(C)CC2 | 55.7% (inactive)
31 | [O-][n+]1ccccc1S | 85.2% (inactive)
32 | COC(=O)[C@@H](C)C[C@H](Cc1ccccc1)NC(=O)c1csc([C@@H](C[C@H](C(C)C)N(C)C(=O)[C@H](C)NC(=O)[C@H]2CCCCN2C)OC(C)=O)n1 | 10.1% (inactive)
33 | CC(C)(O)/C=C/C(=O)[C@](C)(O)[C@H]1[C@H](O)C[C@@]2(C)[C@H]3CC=C4[C@@H](C[C@H](O)C(=O)C4(C)C)[C@]3(C)C(=O)C[C@]12C | -23.4% (active)
34 | CCCCCCCCCC(=O)N[C@@](C)(CC)C(=O)N1CCC[C@H]1C(=O)N[C@@H](CC(C)C)C(=O)N[C@@](C)(CC)C(=O)N[C@@H](CCC(N)=O)C(=O)N[C@H](CCC(N)=O)C(=O)NC(C)(C)C(=O)NC(C)(C)C(=O)N[C@@H](CCC(N)=O)C(=O)N[C@H](CC(C)C)C(=O)N[C@H](CO)CC(C)C | -94.7% (active) and -92.4% (active)
35 | CC(Cc1ccc2c(c1)OCO2)NN (stereo not given) | 105% (inactive)
36 | CCCC(C)(C)c1ccc2c(c1)OC(C)(C)[C@@H]1CC=C(C)C[C@@H]21 | 97.6% (inactive)
37 | O=C(CCF)c1ccc(O)cc1 | 108% (inactive)
38 | CC[C@H](CC[C@@H](C)[C@H]1CC[C@H]2[C@@H]3CC[C@H]4C[C@]5(CC[C@]4(C)[C@H]3CC[C@]12C)OO[C@](C)(C(F)(F)F)O5)C(C)C | 95.2% (inactive)
39 | CC[C@]12C=CCN3CC[C@@]4(c5ccc(OC)cc5N(C)[C@H]4[C@@](O)(C(=O)OC)[C@@H]1OC(=O)CCCC[P+](C1CCCCC1)(C1CCCCC1)C1CCCCC1)[C@@H]32 | -79% (active)
40 | COc1cc(C=C2c3ccccc3C(=O)c3ccccc32)ccc1OCCCCOc1cc2c(cc1OC)C(=O)N1CCCC1C=N2 (stereo not given) | -75.4% (active)

Source: PubChem BioAssay (NCI)
